Source: PubChem BioAssay
This is a sample that favours compounds with a hit; in the whole collection about 12% have one here.
PI5P4Ka inh: qHTS for Inhibitors of phosphatidylinositol 5-phosphate 4-kinase (PI5P4K); Phosphatidylinositol 5-phosphate 4-kinase type-2 alpha (Homo sapiens), P48426; PI5P4Kalpha enzyme, ADP-Glo luminescence, 60 min; active compounds read low; max response, %; 1.2% of 330,000 active; active = max response of -50% or lower; inconclusive = between -30% and -50%; inactive = -30% or higher; note: value at the top dose of about 77 µM; % is set by controls: 0 for no effect and ±100 for the full control effect
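qHTS, 1536-well: enzyme/substrate mix, compound by pin tool, 5 microM ATP final; RT 60 min; ADP-Glo reagents 1 (45 min) then 2 (30 min); luminescence.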
JMJD2A Tudor: qHTS Assay for Inhibitors of JMJD2A-Tudor Domain; 4.4% of 390,000 active; AID 504339, 2011; Potency, µM (top dose mostly 114 µM), for inactives: at the highest dose activity change, negative = inhibition, most hits filed as inhibitors; AlphaScreen JMJD2A-Tudor / H3K4me3 peptide binding; Lysine-specific demethylase 4A (Homo sapiens), O75164; note: potency is the fitted concentration of half-maximal effect; % is set by controls: 0 for no effect and ±100 for the full control effect; nearly all actives have a fitted effect of over 50% in size
HP1b binding inh: HTS for Inhibitors of HP1-beta Chromodomain Interactions with Methylated Histone Tails | Chromobox protein homolog 1 (Homo sapiens), P83916 | AlphaScreen HP1-beta / biotin-H3K9me3 peptide binding | Potency, µM (top dose mostly 114 µM), for the others: at the highest dose activity change, negative = inhibition, actives largely listed as inhibitors | 0.56% of 390,000 active; note: potency is the fitted concentration of half-maximal effect; nearly all actives have a fitted effect of over 70% in size
Target sequence (P83916 whole entry, looked up): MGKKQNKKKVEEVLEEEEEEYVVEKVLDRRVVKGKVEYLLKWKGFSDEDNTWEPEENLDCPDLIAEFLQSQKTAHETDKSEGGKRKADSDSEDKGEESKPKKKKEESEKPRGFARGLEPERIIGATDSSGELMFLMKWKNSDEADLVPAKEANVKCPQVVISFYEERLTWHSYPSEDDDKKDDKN
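Compound inhibition of the preformed complex between 50 nM HP1-beta and 50 nM biotinylated H3K9me3 peptide was read by AlphaScreen. Buffer was PBS pH 7.4 with 0.01% Tween-20. Incubations ran 30 min at room temperature, with 10 ug/mL donor/acceptor beads.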
BAZ2B block: qHTS Assay for Inhibitors of BAZ2B | Potency, µM (series often up to 114 µM), without a hit: at the top dose activity change, negative = inhibition, usual class: inhibitors | AlphaScreen BAZ2B-H3K14Ac peptide displacement | 4.4% of 360,000 active | AID 504333, 2011; note: potency is the fitted concentration of half-maximal effect; % is set by controls: 0 for no effect and ±100 for the full control effect; nearly all actives have a fitted effect of over 60% in size
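In this displacement format the biotinylated H3(5-23) peptide acetylated at Lys14 serves as ligand at 50 nM, with BAZ2B at 50 nM in PBS pH 7.4 containing 0.01% Tween-20. Donor and acceptor beads are 10 ug/mL final.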
G9a block: qHTS Assay for Inhibitors of Histone Lysine Methyltransferase G9a; G9a H3K9 monomethylation, AlphaScreen, 2 h; Potency, µM (top dose mostly 102 µM), inactives show top-dose activity, negative = inhibition, most hits filed as inhibitors; 8.8% of 350,000 active; AID 504332, 2011; note: potency is the fitted concentration of half-maximal effect; % is set by controls: 0 for no effect and ±100 for the full control effect; nearly all actives have a fitted effect of over 75% in size
Target sequence (Q96KQ7 913-1193 limits assumed): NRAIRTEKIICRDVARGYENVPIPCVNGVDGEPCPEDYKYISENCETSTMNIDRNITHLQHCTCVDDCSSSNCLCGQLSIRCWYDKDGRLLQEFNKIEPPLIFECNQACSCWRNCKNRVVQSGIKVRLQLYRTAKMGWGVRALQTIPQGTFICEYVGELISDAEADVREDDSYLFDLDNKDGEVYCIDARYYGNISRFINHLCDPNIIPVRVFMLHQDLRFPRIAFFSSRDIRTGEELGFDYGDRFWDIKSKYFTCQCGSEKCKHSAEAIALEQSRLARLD
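G9a (20 nM) preincubated 15 min RT with compounds, then 500 nM biotinylated H3K9 peptide and 20 uM SAM added; 2 h RT reaction. Monomethyl-H3K9 product detected by AlphaScreen with anti-H3K9me1 antibody, streptavidin donor and anti-rabbit IgG acceptor beads.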
PLK1 PBD block: qHTS for Inhibitors of PLK1-PDB (polo-like kinase 1 - polo-box domain): Primary Screen; Serine/threonine-protein kinase PLK1 (Homo sapiens), P53350; Plk1 PBD binding of FITC phosphopeptide, fluorescence polarization; Potency, µM, for inactives: max response, negative = inhibition, most hits filed as inhibitors; 2.8% of 360,000 active; AID 720504, 2013; note: potency is the fitted concentration of half-maximal effect; series mostly up to about 57 µM; % is set by controls: 0 for no effect and ±100 for the full control effect; nearly all actives have a fitted effect of over 65% in size
ADP-Glo counter: qHTS for Inhibitors of PI5P4K: ADP-Glo counter assay; shares compounds with PI5P4Ka inh; ADP-Glo detection counter-screen, luciferase luminescence, no enzyme; Potency, µM (doses to about 76.9 µM), without a hit: top-dose activity change, negative = inhibition, usual class: inhibitors; 1,100 tested, under 10 active
* hit, by the source's call; [ ] = remark or other dose. Unless noted, calls come from the whole dose curve; as a rule, active = well fitted curve in the direction sought with a large enough effect; inconclusive = small, poorly fitted or top-dose-only effect, or another doubt; inactive = no such curve, though single readings can be large; an effect the other way counts as inactive or inconclusive.

`CC(C)(C)OC(=O)N1CCCC1C(=O)NC1COC2CC(n3cc(F)c(=O)[nH]c3=O)OC12` (configuration not stated) gave JMJD2A Tudor -11% and HP1b binding inh 47%.
`Cn1c(=O)c2c(-c3ccccc3)n(-c3cccc(O)c3)cc2n(C)c1=O` gave PI5P4Ka inh -50*, PLK1 PBD block -23% and ADP-Glo counter -1%.
For Cc1cc(C)cc(NC(=O)CN(c2cc(C(F)(F)F)ccc2Cl)S(=O)(=O)c2ccccc2)c1 the results were JMJD2A Tudor -10%, HP1b binding inh 13%, BAZ2B block -2% and G9a block -3%[59 µM].
`O=C(c1ccc(=O)oc1)N1CCCc2ccccc21` gave PI5P4Ka inh -57*, JMJD2A Tudor 50µM*, HP1b binding inh -49%, BAZ2B block 45µM*, G9a block inconclusive, PLK1 PBD block inconclusive and ADP-Glo counter 0%.
`COc1cccc(CNc2nc(NC(C)C)nc3ccsc23)c1` gave PLK1 PBD block -10% and ADP-Glo counter 2%.
For COc1cccc(C2=NN(C(=O)C3CC3)C(O)(C(F)(F)F)C2)c1 (configuration not stated) the results were PI5P4Ka inh -1 and PLK1 PBD block 3%.
Screening COc1ccc(-c2cc(=O)oc3cc(OC(=O)C4CCCCC4)c(Cl)cc23)cc1 returned PI5P4Ka inh -55*, JMJD2A Tudor 17%, HP1b binding inh 64%, BAZ2B block 36%, G9a block 55%[59 µM], PLK1 PBD block -3% and ADP-Glo counter -5%.
Screening COc1ccc(C(=O)N2CCCC2(C)C(=O)O)cc1C(F)(F)F (configuration not stated) returned PI5P4Ka inh -87*, PLK1 PBD block -10% and ADP-Glo counter 1%.
Screening O=C(OCc1nnc(-c2ccccc2)o1)c1ccc2ccccc2n1 returned PI5P4Ka inh -66*, JMJD2A Tudor -6%, HP1b binding inh 27%, BAZ2B block -7%, G9a block 16%[12.7 µM], PLK1 PBD block -7% and ADP-Glo counter -6%.
Screening Cc1cc(Br)cn2c(Cc3ccsc3)c(-c3ccco3)nc12 returned PI5P4Ka inh -90*, PLK1 PBD block 24µM* and ADP-Glo counter -2%.
Screening Cc1nn(-c2ccccc2)c2nc(=O)n(-c3ccccc3)cc12 returned JMJD2A Tudor inconclusive, HP1b binding inh inconclusive, BAZ2B block 3%, G9a block 11%[59 µM], PLK1 PBD block 3µM* and ADP-Glo counter 0%.
Screening Cc1ccc(-n2cnc3cc(C(=O)NCc4ccccc4Cl)ccc32)c(C)c1 returned JMJD2A Tudor -29%, HP1b binding inh 3%, BAZ2B block inconclusive and G9a block -37%[59 µM].
`O=S(=O)(c1cccc2c(S(=O)(=O)N3CCCC3)cccc12)N1CCCC1` gave PI5P4Ka inh -4, JMJD2A Tudor 14%, HP1b binding inh 35%, BAZ2B block 2%, G9a block 16%[12.7 µM] and PLK1 PBD block -3%.
`NS(=O)(=O)c1ccc(CCNCc2ccccc2OCc2ccc(F)cc2)cc1` gave PI5P4Ka inh -2, JMJD2A Tudor -8%, HP1b binding inh 0%, BAZ2B block -13%, G9a block 16% and PLK1 PBD block -6%.
`N#Cc1c(-c2ccc(Cl)cc2Cl)nc2n(c1=O)CCS2` gave PI5P4Ka inh -54*, JMJD2A Tudor -14%, HP1b binding inh 28%, BAZ2B block -16%, G9a block 11%, PLK1 PBD block -18% and ADP-Glo counter 2%.
For CC(=O)NC12CC3CC(C1)CC(C(=O)OCC(=O)Nc1ncc(Cl)c(C)c1Cl)(C3)C2 the results were PI5P4Ka inh -52*, JMJD2A Tudor inconclusive, HP1b binding inh 4%, BAZ2B block inconclusive, G9a block inconclusive, PLK1 PBD block -16% and ADP-Glo counter 5%.
Screening CC1=CC(c2ccccc2)=NS(=O)(=O)N1 returned PI5P4Ka inh -3, JMJD2A Tudor -18%, HP1b binding inh 38% and PLK1 PBD block -6%.
Cc1ccc(C)c(NC(=O)c2ccc3c(c2)N(Cc2ccc(F)cc2)C(=O)CS3=O)c1 (configuration not stated) was read as PI5P4Ka inh -58*, JMJD2A Tudor -27%, HP1b binding inh 3%, BAZ2B block 23%, G9a block -31%, PLK1 PBD block -1% and ADP-Glo counter 0%.
COc1cccc(C(=O)OCC(=O)Nc2sc3c(c2C(N)=O)CCC3)c1O was read as PI5P4Ka inh -51*, JMJD2A Tudor inconclusive, HP1b binding inh -2%, BAZ2B block 50µM*, G9a block inconclusive, PLK1 PBD block inconclusive and ADP-Glo counter 4%.
Screening COc1ccc(N2CC(C(=O)Nc3ccc(S(=O)(=O)N4CCCC4)cc3)CC2=O)cc1 (configuration not stated) returned PI5P4Ka inh -5, JMJD2A Tudor -13%, HP1b binding inh 16%, BAZ2B block -14%, G9a block -7% and PLK1 PBD block 3%.
O=C1Nc2ccc(S(=O)(=O)NCc3ccccn3)c3cccc1c23 was read as PI5P4Ka inh -60*, JMJD2A Tudor inconclusive, HP1b binding inh inconclusive, BAZ2B block -23%, G9a block 14%, PLK1 PBD block -17% and ADP-Glo counter -8%.
